Inconclusive results are not listed. Entries that show only a call come without a potency. Calls of active or inactive are those of the source. Calls come from the whole dose curve; as a rule, active = well fitted inhibition curve with a large enough effect; inconclusive = small, poorly fitted or top-dose-only effect; inactive = flat fitted curve, though single readings scatter.
Target: Calcium and integrin-binding protein 1 (Homo sapiens) (UniProt Q99828)
Experiment: Primary qHTS for Identification of Calcium Integrin Binding Protein 1 (CIB1) Competitor (AID 1508620); note: top concentration of the series differs between compounds
Outline: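 Fluorescence polarization competition: GST-tagged CIB1 (1 uM final) preincubated with compound 15 min at room temperature, then FITC-labelled alphaIIb peptide (100 nM final) added. After 15 min at room temperature, polarization read at Ex 480/Em 540.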

Chain of Calcium and integrin-binding protein 1 (Homo sapiens) (Q99828 whole entry, looked up): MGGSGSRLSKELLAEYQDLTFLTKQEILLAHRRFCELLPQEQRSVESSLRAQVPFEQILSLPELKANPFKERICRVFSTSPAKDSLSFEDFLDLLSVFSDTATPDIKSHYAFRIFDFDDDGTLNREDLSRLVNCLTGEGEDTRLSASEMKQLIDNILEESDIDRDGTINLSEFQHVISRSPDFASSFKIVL

Compound | Potency
CCCCN(C)C(=O)Cn1nc(-c2ccc(Cl)cc2)ccc1=O | inactive
Brc1ccccc1-c1nc(NCc2ccc(-c3cccnc3)cc2)c2ccccc2n1 | inactive
O=S1(=O)N=C(Oc2ccc(Br)cc2)c2ccccc21 | inactive
CC(=O)Nc1sc2c(c1-c1nc(-c3ccccc3)cs1)CCN(C(C)C)C2 | inactive
Cc1ccnc(NC(=S)N2CC3CN(c4cccc(C(F)(F)F)c4)CC3C2)c1 (stereo not given) | inactive
Clc1ccc(CSc2nc3ncc(Br)cc3[nH]2)cc1 | inactive
CCC(CC)C(=O)NCCc1nc2ccccc2n1CCOc1ccc(C)cc1 | inactive
Cc1cc(C)nc(NC(=S)N2CCN(c3ncc(Cl)cc3Cl)CC2)c1 | inactive
COc1ccc(NS(=O)(=O)c2ccccc2C(=O)O)cc1 | inactive
Cc1ccsc1CN(C)c1ncnc2ccc(-c3ccc([C@@H](C)O)o3)cc12 | inactive
O=S(=O)(Nc1ccc(-c2ccccc2)cc1)c1ccc(NCc2ccc(Br)cc2O)cc1 | inactive
O=C1c2ccccc2NC(c2ccc(-c3cccc(F)c3)o2)N1O (stereo not given) | inactive
Cc1ccnc(NC(=S)N2CCN(c3ccc(C(F)(F)F)cc3)CC2)c1 | inactive
N#Cc1ccc(-c2ccc(CNc3ccc(N4CCCCC4)cc3)o2)cc1 | inactive
COc1ccc(/C=C2/C(=O)Nc3ccccc32)cc1O | inactive
Cn1cccc1CN=C1NC2=C(C(=O)CCC2)C(c2[nH]ncc2Cl)N1 (stereo not given) | inactive
CCc1ccc(-c2nn3c(C)nnc3s2)cc1NC(=O)c1ccc(-c2cccc(Cl)c2)o1 | inactive
O=c1c2ccccc2nc2sc(Nc3ccc(Br)cc3)nn12 | inactive
O=C(Nc1nnc(-c2ccncc2)s1)Nc1ccc(Cl)c2ccccc12 | inactive
Cc1cccc(N2CCN(C(=S)Nc3cc(C)ccn3)CC2)c1 | inactive
O=S1(=O)Nc2c(ccc3cccnc23)-c2ccccc21 | inactive
O=C1NS(=O)(=O)c2cc(Br)ccc21 | inactive
O=C(OCC#CCSc1nnc(-c2ccc3ccccc3c2)o1)c1cccc(F)c1 | inactive
O=S(=O)(c1ccc2c(c1)OCCO2)N1CCN(S(=O)(=O)c2ccc(F)c(F)c2F)CC1 | inactive
CCOc1ccc(COc2ccc(-c3nc4ccccc4[nH]3)cc2)cc1 | inactive

From PubChem BioAssay (NCATS)
